# Results taken from PubChem BioAssay (NCI).
# Values joined by “and” are separate entries in the source; they are usually repeats but may differ in a detail not shown here. Equal values may be shown once. Compounds without any hit were thinned out: in the full panel of roughly 83,000, 20% have a hit.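 Results are percent growth after 48 hours of single-concentration exposure. 100 means growth as in untreated cells, lower positive values show inhibition; negative values down to -100 show cell death.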 A structure can be active in one record and inactive in another. Active and inactive are the calls of the source. The calls were made as follows: active = growth percent below 10; inactive = the rest.
# Columns and labels:
# Assay in all cases: NCI-60 one-dose screen, 48 h (100 = growth as untreated, 0 = no growth, -100 = all killed)
# HCT-15 colon = conditions: 10 µM
# HT29 colon = conditions: 10 µM
# SNB-75 CNS = conditions: 10 µM
# SNB-19 CNS = conditions: 10 µM
# U251 CNS = conditions: 10 µM
# PC-3 prostate = conditions: 10 µM
# SK-MEL-5 melanoma = conditions: 10 µM
# UACC-62 melanoma = system: UACC-62 melanoma
# LOX IMVI melanoma = conditions: 10 µM
# SK-MEL-28 melanoma = conditions: 10 µM
SMILES,growth (HCT-15 colon),growth (HT29 colon),growth (SNB-75 CNS),growth (SNB-19 CNS),growth (U251 CNS),growth (PC-3 prostate),growth (SK-MEL-5 melanoma),growth (UACC-62 melanoma; 10 µM),growth (UACC-62 melanoma; 100 µM),growth (LOX IMVI melanoma),growth (SK-MEL-28 melanoma)
C=C1C(=O)OC2CC1C(OC(C)=O)C/C(C)=C/CC/C(C)=C\CCC2(C)O (stereo not drawn),-80.1% (active),-45.1% (active),19.8% (inactive),51.6% (inactive),33.3% (inactive),18.3% (inactive),55.8% (inactive),44.5% (inactive),-94.6% (active),6.22% (active),
Cc1cc(N(CCOS(C)(=O)=O)CCOS(C)(=O)=O)ccc1C=Nc1ccc(-c2nc(Cc3ccccc3)sc2C)cc1,55% (inactive),46.2% (inactive),-1.26% (active),39.5% (inactive),43.2% (inactive),55% (inactive),45.2% (inactive),37.8% (inactive),,34.9% (inactive),
CN(C)CCOC1(Cc2ccc(Cl)cc2Cl)CCC(C(C)(C)C)CC1 (stereo not drawn),-11.2% (active) and -80.3% (active),-37.7% (active) and -58.6% (active),47.1% (inactive) and 44.2% (inactive),15.5% (inactive) and -25.9% (active),-95.2% (active) and -100% (active),40.8% (inactive) and 35.7% (inactive),10.2% (inactive) and -63.9% (active),-26% (active) and -56.2% (active),,-100% (active),-58.7% (active) and -50% (active)
O=[N+]([O-])c1cc[n+]([O-])cc1,112% (inactive),105% (inactive),,88.5% (inactive),111% (inactive),101% (inactive),95% (inactive),91.1% (inactive),,96.3% (inactive),115% (inactive)
COc1ccc(C(=O)C(CN(C)C)CN(C)C)cc1,46.6% (inactive),-77.3% (active),76.4% (inactive),103% (inactive),102% (inactive),89.6% (inactive),101% (inactive),73.4% (inactive),,82.4% (inactive),83.1% (inactive)
CC1=CC(=C(c2ccc(N)cc2)c2ccc(N)cc2)C=CC1=N,53.9% (inactive) and 73.4% (inactive),6.75% (active) and 10.4% (inactive),-1.98% (active) and 23.7% (inactive),17.9% (inactive) and 21.6% (inactive),17.4% (inactive) and 10.6% (inactive),9.47% (active) and 18.5% (inactive),-37.3% (active) and -25.8% (active),-20.2% (active) and 22.6% (inactive),,7.6% (active) and 22.4% (inactive),28.8% (inactive) and 45.9% (inactive)
COc1cc([C@@H]2c3cc4c(cc3[C@@H](Nc3ccc(NC(=O)c5cc([N+](=O)[O-])cn5C)cc3)[C@H]3COC(=O)[C@H]23)OCO4)cc(OC)c1O,,,,,,,,,-35.1% (active),,
C#CCN(Cc1ccc2nc(N)[nH]c(=O)c2c1)c1ccc(C(=O)NC(CCC(=O)O)C(=O)O)cc1 (stereo not drawn),65.5% (inactive),62.5% (inactive),86.5% (inactive),,89.2% (inactive),64.6% (inactive),100% (inactive),81.6% (inactive),,16% (inactive),95.2% (inactive)
Cc1ccc(Sc2ccccc2N)cc1,21.2% (inactive),26.1% (inactive),122% (inactive),95.6% (inactive),84.3% (inactive),74.4% (inactive),91.8% (inactive),90.2% (inactive),,76.1% (inactive),118% (inactive)
